Data taken from PubChem BioAssay (NCI).
About 83,000 compounds went through this panel and 20% of them were active in at least one assay; those are over-represented in the sample as a whole.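 How to read the values: 0–100, growth inhibition (40 = 60% inhibited); 0, no net growth; -100 to 0, cell death (-40 = 40% of starting cells died; -100 = all dead).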 The source made the active and inactive calls. How the source made its calls: active means growth percent below 10; inactive means the rest.

These compounds were tested on HCT-15 colon (assay: NCI-60 one-dose screen, 48 h (100 = growth as untreated, 0 = no growth, -100 = all killed)). Conditions: 10 µM unless noted.

Compound | growth
CCCCCCNC(=O)Oc1ccc(/C(=C(/C)Cc2ccc(OC)cc2)c2ccc(OCCN3CCCCC3)cc2)cc1 | 31.6% (inactive)
COc1cc(/C=C/C(=O)/C=C(/C=C/c2ccc(OC(C)=O)c(OC)c2)OB(F)F)ccc1OC(C)=O | 15.4% (inactive)
O=C(CCC(=O)N(CCO)CCO)N(CCO)CCO | 94.9% (inactive)
O=C(O)c1ccc(Br)nc1 | 97.8% (inactive)
COc1ccc2c(c1)/C(=C1/S/C(=N/c3nnc(C)s3)NC1=O)C(=O)N2Cc1ccc(Br)cc1 | 27.5% (inactive)
COc1ccc(C2=C/C(=C\c3ccc(Cl)cc3)C(=O)NN2C(=S)NN)cc1 | 104% (inactive)
CCC(C)(C)c1ccc(OCCCCCCN2CCN(c3ccc(C)c(Cl)c3)CC2)cc1 | 64.8% (inactive)
COC1=C(OC)C(=O)c2ccccc2C1=O | 101% (inactive)
CCOC1=C(Cl)C(=O)C(OCC)=C(Cl)C1=O | 107% (inactive)
CCS(=O)(=O)OCCO[C@H]1Cc2cc3ccc(=O)oc3cc2OC1(C)C | 109% (inactive)
O=CN/N=C/c1ccc(Cl)c([N+](=O)[O-])c1 | 47.3% (inactive)
CCN(CC)CCCNc1c2ccc(Cl)cc2nc2ccc(OC)cc12 | 1.74% (active)
COc1ccc(-c2nc(SCC(C)C)nc(Nc3ccc(C)cc3)c2C#N)cc1 | 84.8% (inactive)
CC(=O)OC1/C=C\CC/C=C\C1 (stereo not given) | 98% (inactive)
CCCCCCC(C)N(CC(C)(C)O)C(=O)c1ccc([N+](=O)[O-])cc1 (stereo not given) | 104% (inactive)
CC(=O)Nc1nc(C)c(C(=O)NNC(=O)Nc2ccccc2)s1 | 96.7% (inactive)
COC(=O)C(C)[C@H]1CC[C@@H]2[C@]1(C)CC=C1[C@]23C=C[C@]2(C[C@@H](OC(C)=O)CC[C@]12C)C(C(=O)OC)C3C(=O)OC (stereo not given in full) | 61.5% (inactive)
CC/C(=N\Nc1nc2ccccc2n1C)c1ccccn1 | 18.5% (inactive)
COc1ccc(Cn2cc3c(c2-c2ccc(O)cc2)CCc2cnoc2-3)cc1 | 21.3% (inactive)
COc1ccc2c(c1)/C(=C/c1c(-c3cc(OC)c(OC)c(OC)c3)nc3sccn13)C(=O)N2 | 99.5% (inactive)

Compound | growth
O=C(N/N=C\c1ccc(Cl)cc1)C(=O)N/N=C\c1ccc(Cl)cc1 | 101% (inactive)
c1ccc2[nH]c(-c3ccc(OCCCCCOc4ccc(-c5nc6ccccc6[nH]5)cc4)cc3)nc2c1 | 16.7% (inactive)
O=C1Nc2c(c(=O)n(-c3ccccc3)c3ccccc23)C(c2ccc(Cl)cc2)N1 (stereo not given) | 90.4% (inactive)
CN1CCN(Cc2ccc(NC(=O)c3cncc(C#Cc4c(N)ncc5ccc(F)cc45)c3)cc2C(F)(F)F)CC1 | 25.9% (inactive)
CCCCN(CCCC)c1ccc(C(=O)O)cc1 | 97.3% (inactive)
CNc1ccc(Nc2ccc(S(=O)(=O)O)cc2)c2c1C(=O)c1ccccc1C2=O | 98.6% (inactive)
c1cc(C2CCCCC2)ccc1OCCCCCCN1CCNCC1 | -64.5% (active)
O=C(O)c1occ(Cl)c1Cl | 105% (inactive)
COc1cc(-c2nn(-c3ccc(NC(=O)Nc4ccc(Cl)c(Cl)c4)cc3)cc2-c2ccncc2)ccc1Cl | 28.9% (inactive)
CN1CCN(Cc2ccc(NC(=O)c3ccc(C#Cc4c(N)ncc5ccc(F)cc45)cc3)cc2C(F)(F)F)CC1 | -55.4% (active)
C#CCCCCCCC[C@@H]1OC(=O)[C@H]([C@@H](C)CC)NC(=O)[C@H]([C@@H](C)CC)NC(=O)CC(=O)[C@@H]1C | 98.2% (inactive)
c1ccc(C(=NNc2nc3ccccc3o2)c2ccccn2)nc1 | 16.8% (inactive)
CC(C)OC(=O)c1ccc2n1CCCc1cnc(Nc3ccccc3)nc1-2 | 43.7% (inactive)
COc1ccc(-c2nc(N)n(C(=S)Nc3ccccc3)n2)cc1 | 102% (inactive)
COc1ccc(C(=O)CN2C(=O)NC(c3ccccc3)(c3ccccc3)C2=O)cc1 | 99.5% (inactive)
CC(=O)CC(=O)OC/C=C(/C)CCC=C(C)C | 102% (inactive)
COc1cc(N)c2nccc(C)c2c1OC | 115% (inactive)
CCn1cc(C(=O)O)c(=O)c2cc(F)c(N3CCN(S(=O)(=O)c4ccc(Cl)cc4)CC3)cc21 | 15.7% (inactive)
Nc1ccc(N=Nc2ccccc2)c2cc(S(=O)(=O)O)ccc12 | 104% (inactive)
O=C(O)CS(=O)c1ccc(Cl)cc1 (stereo not given) | 95.9% (inactive)

Each compound was assayed on HT29 colon in the same assay as above. Conditions: 10 µM unless noted.

Compound | growth
CCCCCCNC(=O)Oc1ccc(/C(=C(/C)Cc2ccc(OC)cc2)c2ccc(OCCN3CCCCC3)cc2)cc1 | 19.5% (inactive)
COc1cc(/C=C/C(=O)/C=C(/C=C/c2ccc(OC(C)=O)c(OC)c2)OB(F)F)ccc1OC(C)=O | 61.4% (inactive)
O=C(CCC(=O)N(CCO)CCO)N(CCO)CCO | 98.6% (inactive)
O=C(O)c1ccc(Br)nc1 | 96.1% (inactive)
COc1ccc2c(c1)/C(=C1/S/C(=N/c3nnc(C)s3)NC1=O)C(=O)N2Cc1ccc(Br)cc1 | 35.4% (inactive)
COc1ccc(C2=C/C(=C\c3ccc(Cl)cc3)C(=O)NN2C(=S)NN)cc1 | 109% (inactive)
CCC(C)(C)c1ccc(OCCCCCCN2CCN(c3ccc(C)c(Cl)c3)CC2)cc1 | 82.8% (inactive)
COC1=C(OC)C(=O)c2ccccc2C1=O | 107% (inactive)
CCOC1=C(Cl)C(=O)C(OCC)=C(Cl)C1=O | 101% (inactive)
CCS(=O)(=O)OCCO[C@H]1Cc2cc3ccc(=O)oc3cc2OC1(C)C | 101% (inactive)
O=CN/N=C/c1ccc(Cl)c([N+](=O)[O-])c1 | 6.89% (active)
CCN(CC)CCCNc1c2ccc(Cl)cc2nc2ccc(OC)cc12 | -15.4% (active)
COc1ccc(-c2nc(SCC(C)C)nc(Nc3ccc(C)cc3)c2C#N)cc1 | 82.9% (inactive)
CC(=O)OC1/C=C\CC/C=C\C1 (stereo not given) | 109% (inactive)
CCCCCCC(C)N(CC(C)(C)O)C(=O)c1ccc([N+](=O)[O-])cc1 (stereo not given) | 91.6% (inactive)
CC(=O)Nc1nc(C)c(C(=O)NNC(=O)Nc2ccccc2)s1 | 99% (inactive)
COC(=O)C(C)[C@H]1CC[C@@H]2[C@]1(C)CC=C1[C@]23C=C[C@]2(C[C@@H](OC(C)=O)CC[C@]12C)C(C(=O)OC)C3C(=O)OC (stereo not given in full) | 95.2% (inactive)
CC/C(=N\Nc1nc2ccccc2n1C)c1ccccn1 | 21.2% (inactive)
COc1ccc(Cn2cc3c(c2-c2ccc(O)cc2)CCc2cnoc2-3)cc1 | 19.9% (inactive)
COc1ccc2c(c1)/C(=C/c1c(-c3cc(OC)c(OC)c(OC)c3)nc3sccn13)C(=O)N2 | 108% (inactive)

Compound | growth
O=C(N/N=C\c1ccc(Cl)cc1)C(=O)N/N=C\c1ccc(Cl)cc1 | 103% (inactive)
c1ccc2[nH]c(-c3ccc(OCCCCCOc4ccc(-c5nc6ccccc6[nH]5)cc4)cc3)nc2c1 | -30.6% (active)
O=C1Nc2c(c(=O)n(-c3ccccc3)c3ccccc23)C(c2ccc(Cl)cc2)N1 (stereo not given) | 106% (inactive)
CN1CCN(Cc2ccc(NC(=O)c3cncc(C#Cc4c(N)ncc5ccc(F)cc45)c3)cc2C(F)(F)F)CC1 | -60.1% (active)
CCCCN(CCCC)c1ccc(C(=O)O)cc1 | 108% (inactive)
CNc1ccc(Nc2ccc(S(=O)(=O)O)cc2)c2c1C(=O)c1ccccc1C2=O | 105% (inactive)
c1cc(C2CCCCC2)ccc1OCCCCCCN1CCNCC1 | 4.38% (active)
O=C(O)c1occ(Cl)c1Cl | 122% (inactive)
COc1cc(-c2nn(-c3ccc(NC(=O)Nc4ccc(Cl)c(Cl)c4)cc3)cc2-c2ccncc2)ccc1Cl | 18.1% (inactive)
CN1CCN(Cc2ccc(NC(=O)c3ccc(C#Cc4c(N)ncc5ccc(F)cc45)cc3)cc2C(F)(F)F)CC1 | -73.2% (active)
C#CCCCCCCC[C@@H]1OC(=O)[C@H]([C@@H](C)CC)NC(=O)[C@H]([C@@H](C)CC)NC(=O)CC(=O)[C@@H]1C | 115% (inactive)
c1ccc(C(=NNc2nc3ccccc3o2)c2ccccn2)nc1 | 23% (inactive)
CC(C)OC(=O)c1ccc2n1CCCc1cnc(Nc3ccccc3)nc1-2 | 72.5% (inactive)
COc1ccc(-c2nc(N)n(C(=S)Nc3ccccc3)n2)cc1 | 99.4% (inactive)
COc1ccc(C(=O)CN2C(=O)NC(c3ccccc3)(c3ccccc3)C2=O)cc1 | 100% (inactive)
CC(=O)CC(=O)OC/C=C(/C)CCC=C(C)C | 108% (inactive)
COc1cc(N)c2nccc(C)c2c1OC | 111% (inactive)
CCn1cc(C(=O)O)c(=O)c2cc(F)c(N3CCN(S(=O)(=O)c4ccc(Cl)cc4)CC3)cc21 | 7.87% (active)
Nc1ccc(N=Nc2ccccc2)c2cc(S(=O)(=O)O)ccc12 | 94.6% (inactive)
O=C(O)CS(=O)c1ccc(Cl)cc1 (stereo not given) | 105% (inactive)
